# Measured values from PubChem BioAssay (EPA / NIEHS).
# “And” between values parts separate entries of the source, which are not always exact repeats. Identical values can stand only once. Some structures have more than one record in an assay (separate samples or runs), and their calls can disagree. The source made the active and inactive calls. Rule for the calls: active = hit-call score of the fitted dose curve at least 0.9, where 1 is the maximum; inactive = score below 0.9.
# Columns and labels:
# Settings in all cases: mRNA level, 48 h; actives raise or lower the signal
# CYP2C8 (gene 1558) = assay: LTEA_HepaRG_CYP2C8: Life Technologies and Expression Analysis (LTEA) Assay for CYP2C8 using HepaRG (AID 2283483)
# In short: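 This is a transcriptional endpoint in HepaRG cultures: 48 h exposure, highest concentration 100 uM. CYP2C8 mRNA is quantified by TaqMan qRT-PCR.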
# CYP2C9 (gene 1559) = assay: LTEA_HepaRG_CYP2C9: Life Technologies and Expression Analysis (LTEA) Assay for CYP2C9 using HepaRG (AID 2283484)
# In short: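 Eight-point concentration-response (highest 100 uM, half-log dilutions) in HepaRG cells for 48 h; CYP2C9 expression by qRT-PCR normalized to ACTB, GAPDH, POLR2A. Bidirectional fit, DMSO baseline.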
# CYP2E1 (gene 1571) = assay: LTEA_HepaRG_CYP2E1: Life Technologies and Expression Analysis (LTEA) Assay for CYP2E1 using HepaRG (AID 2283485)
# In short: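 Readout is qRT-PCR of CYP2E1 mRNA, normalized to three housekeeping genes and fitted bidirectionally against 0.5% DMSO. HepaRG cells were dosed 48 h at eight concentrations, highest 100 uM with half-log dilutions.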
# CYP4A11 (gene 1579) = assay: LTEA_HepaRG_CYP4A11: Life Technologies and Expression Analysis (LTEA) Assay for CYP4A11 using HepaRG (AID 2283486)
# In short: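 Readout is CYP4A11 transcript level by qRT-PCR, normalized to three housekeeping genes and fitted bidirectionally against 0.5% DMSO. Human HepaRG cells were treated 48 h, in duplicate, with an 8-point half-log series topping at 100 uM.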
# [1] = read-out: DNA damage-inducible transcript 3 (DDIT3), DDIT3 (gene 1649); assay: LTEA_HepaRG_DDIT3: Life Technologies and Expression Analysis (LTEA) Assay for DNA damage-inducible transcript 3 (DDIT3) using HepaRG (AID 2283488)
# In short: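 Cells are human HepaRG liver cells treated for 48 h with eight half-log concentrations up to 100 uM in 0.5% DMSO. Transcript levels come from qRT-PCR normalized to three housekeeping genes, with activity fitted in both directions relative to vehicle.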
# [2] = read-out: Pro-epidermal growth factor (Homo sapiens) (UniProt P01133); assay: LTEA_HepaRG_EGF: Life Technologies and Expression Analysis (LTEA) Assay for Epidermal growth factor (EGF) using HepaRG (AID 2283489)
# In short: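 EGF transcript measured by Fluidigm TaqMan qRT-PCR with three housekeeping genes for normalization, 48 h after dosing HepaRG cultures in duplicate (top 100 uM, half-log steps, 0.5% DMSO vehicle). Gain or loss relative to DMSO fitted.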
# [3] = read-out: Early growth response protein 1 (EGR1) transcription factor, EGR1 (gene 1958); assay: LTEA_HepaRG_EGR1: Life Technologies and Expression Analysis (LTEA) Assay for Early growth response protein 1 (EGR1) transcription factor using HepaRG (AID 2283490)
# In short: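 EGR1 expression change in human HepaRG after 48 h chemical exposure, assessed by housekeeping-normalized qRT-PCR; concentration-response up to 100 uM, fitted in both directions against DMSO controls.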
# [4] = read-out: Ezrin (EZR), EZR (gene 7430); assay: LTEA_HepaRG_EZR: Life Technologies and Expression Analysis (LTEA) Assay for Ezrin (EZR) using HepaRG (AID 2283491)
# In short: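 Read-out is EZR transcript level by qRT-PCR, normalized to three housekeeping genes and fitted bidirectionally against the DMSO control. Human HepaRG cells received test chemicals for 48 h at eight half-log concentrations up to 100 uM in 0.5% DMSO.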
# CYP3A5 (gene 1577) = assay: LTEA_HepaRG_CYP3A5: Life Technologies and Expression Analysis (LTEA) Assay for CYP3A5 using HepaRG (AID 2283493)
# In short: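 Human HepaRG hepatic cells receive 48 h chemical treatment at eight concentrations (half-log steps from 100 uM) in 0.5% DMSO. Expression of CYP3A5 is quantified by Fluidigm qRT-PCR and normalized to three reference genes.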
# [5] = read-out: Fatty Acid-Binding Protein 1 (FABP1), FABP1 (gene 2168); assay: LTEA_HepaRG_FABP1: Life Technologies and Expression Analysis (LTEA) Assay for Fatty Acid-Binding Protein 1 (FABP1) using HepaRG (AID 2283494)
# In short: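 Values reflect bidirectional concentration-response fitting of FABP1 mRNA change against 0.5% DMSO controls. Human HepaRG cultures received eight half-log doses (top 100 uM) for 48 h; expression quantified by TaqMan qRT-PCR with housekeeping-gene normalization.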
# [6] = read-out: Cytochrome P450 7A1 (Homo sapiens) (UniProt P22680); assay: LTEA_HepaRG_CYP7A1: Life Technologies and Expression Analysis (LTEA) Assay for Cytochrome P450 7A1 (CYP7A1) using HepaRG (AID 2283496)
# In short: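 HepaRG, 48 h exposure, 8-pt half-log series from 100 uM, 0.5% DMSO vehicle, duplicates. Readout: TaqMan qRT-PCR mRNA vs three housekeeping genes; bidirectional curve fit against DMSO baseline.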
# [7] = read-out: Glutathione S-Transferase (GSTA2), GSTA2 (gene 2939); assay: LTEA_HepaRG_GSTA2: Life Technologies and Expression Analysis (LTEA) Assay for Glutathione S-Transferase (GSTA2) using HepaRG (AID 2283497)
# In short: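 Oxidative-stress marker GSTA2 is quantified by TaqMan qRT-PCR in HepaRG cultures treated 48 h across an eight-point range to 100 uM. Expression is normalized to endogenous controls and compared with 0.5% DMSO vehicle.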
# [8] = read-out: Glutamate-cysteine ligase catalytic (GCLC), GCLC (gene 2729); assay: LTEA_HepaRG_GCLC: Life Technologies and Expression Analysis (LTEA) Assay for Glutamate-cysteine ligase catalytic (GCLC) using HepaRG (AID 2283498)
# In short: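 Oxidative-stress marker GCLC is measured as mRNA change in human HepaRG liver cells after 48 h chemical treatment in 0.5% DMSO, eight concentrations from 100 uM. Activity is fitted bidirectionally against vehicle.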
# [9] = read-out: growth arrest and DNA damage 45 (GADD45G), GADD45G (gene 10912); assay: LTEA_HepaRG_GADD45G: Life Technologies and Expression Analysis (LTEA) Assay for growth arrest and DNA damage 45 (GADD45G) using HepaRG (AID 2283499)
# In short: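 GADD45G transcript level by qRT-PCR (housekeeping-normalized: ACTB, GAPDH, POLR2A) after 48 h chemical treatment of a single HepaRG lot in serum-free induction medium; eight-point half-log series up to 100 uM in 0.5% DMSO, duplicates, up- or down-regulation scored.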
# [10] = read-out: Glutamate-cysteine ligase regulatory (GCLM), GCLM (gene 2730); assay: LTEA_HepaRG_GCLM: Life Technologies and Expression Analysis (LTEA) Assay for Glutamate-cysteine ligase regulatory (GCLM) using HepaRG (AID 2283500)
# In short: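 Endpoint is GCLM transcript level by qRT-PCR, normalized to three housekeeping genes, after 48 h chemical exposure of human HepaRG cells (0.5% DMSO vehicle, top 100 uM, half-log dilutions). Fitting was bidirectional relative to DMSO.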
# [11] = read-out: Glutathione S-transferase M3 (GSTM3), GSTM3 (gene 2947); assay: LTEA_HepaRG_GSTM3: Life Technologies and Expression Analysis (LTEA) Assay for Glutathione S-transferase M3 (GSTM3) using HepaRG (AID 2283501)
# In short: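 GSTM3 transcript levels came from Fluidigm TaqMan qRT-PCR normalized to three housekeeping genes, fitted in both directions against DMSO. HepaRG cultures received chemicals for 48 h in serum-free induction medium (0.5% DMSO), 8 half-log concentrations up to 100 uM, duplicate.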
# [12] = read-out: Heat shock 70 kDa protein 1 (HSPA1A), gene 3303; assay: LTEA_HepaRG_HSPA1A: Life Technologies and Expression Analysis (LTEA) Assay for Heat shock 70 kDa protein 1 (HSPA1A) using HepaRG (AID 2283502)
# In short: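 Cells were plated and cultured for 48 h, then switched to serum-free induction medium. Chemicals were added at eight half-log concentrations up to 100 uM for 48 h. RNA was then isolated and HSPA1A measured by qRT-PCR with bidirectional curve fitting against DMSO.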
# [13] = read-out: Cytochrome P450 4A22 (Homo sapiens) (UniProt Q5TCH4); assay: LTEA_HepaRG_CYP4A22: Life Technologies and Expression Analysis (LTEA) Assay for Cytochrome P450 4A22 (CYP4A22) using HepaRG (AID 2283495)
# In short: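 Gene expression measured by qRT-PCR against three housekeeping genes (ACTB, GAPDH, POLR2A), with gain or loss fitted relative to 0.5% DMSO vehicle. HepaRG cultures received 48 h chemical treatment, top concentration 100 uM, half-log steps, duplicate wells.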
compound,measurement,setting,value
CC1(c2ccc(Oc3ccccc3)cc2)OC(=O)N(Nc2ccccc2)C1=O (centres undefined),AC50,CYP2C8 (gene 1558),15.9 µM (active)
same,AC50,CYP2C9 (gene 1559),17.4 µM (active)
same,AC50,CYP2E1 (gene 1571),5.56 µM (active)
same,AC50,CYP4A11 (gene 1579),8.16 µM (active)
same,AC50,[1],8.41 µM (active)
same,outcome,[2],inactive
same,AC50,[3],82.1 µM (active)
same,AC50,[4],4.5 µM (active)
same,AC50,CYP3A5 (gene 1577),90.2 µM (active)
same,AC50,[5],18.7 µM (active)
same,AC50,[6],12.3 µM (active)
same,AC50,[7],24.5 µM (active)
same,outcome,[8],inactive
same,AC50,[9],12.3 µM (active)
same,AC50,[10],9.75 µM (active)
same,AC50,[11],50.2 µM (active)
same,AC50,[12],80.5 µM (active)
CC1(C)C(C=C(Cl)Cl)C1C(=O)OC(C#N)c1ccc(F)c(Oc2ccccc2)c1 (centres undefined),AC50,CYP2C8 (gene 1558),17.1 µM (active)
same,AC50,CYP2C9 (gene 1559),14 µM (active)
same,AC50,CYP2E1 (gene 1571),55.3 µM (active)
same,outcome,CYP4A11 (gene 1579),inactive
same,outcome,[1],inactive
same,AC50,[2],61.4 µM (active)
same,outcome,[3],inactive
same,outcome,[4],inactive
same,outcome,CYP3A5 (gene 1577),inactive
same,outcome,[5],inactive
same,outcome,[13],inactive
same,outcome,[6],inactive
same,outcome,[7],inactive
same,outcome,[8],inactive
same,outcome,[9],inactive
same,outcome,[10],inactive
same,outcome,[11],inactive
same,outcome,[12],inactive
C[C@H]1[C@H](c2ccc(Cl)cc2)SC(=O)N1C(=O)NC1CCCCC1,AC50,CYP2C8 (gene 1558),77.8 µM (active)
same,AC50,CYP2C9 (gene 1559),78.6 µM (active)
same,AC50,CYP2E1 (gene 1571),32.5 µM (active)
same,AC50,CYP4A11 (gene 1579),40.4 µM (active)
same,AC50,[1],72.3 µM (active)
same,outcome,[2],inactive
same,outcome,[3],inactive
same,AC50,[4],77.9 µM (active)
same,outcome,CYP3A5 (gene 1577),inactive
same,AC50,[5],55.8 µM (active)
same,AC50,[13],47.1 µM (active)
same,AC50,[6],78.9 µM (active)
same,AC50,[7],79.3 µM (active)
same,AC50,[8],67.4 µM (active)
same,AC50,[9],72.9 µM (active)
same,AC50,[10],73.5 µM (active)
same,outcome,[11],inactive
same,outcome,[12],inactive
Oc1ccc(Cl)cc1Cc1ccccc1,outcome,CYP2C8 (gene 1558),inactive
same,AC50,CYP2C9 (gene 1559),79.2 µM (active)
same,outcome,CYP2C9 (gene 1559),inactive
same,AC50,CYP2E1 (gene 1571),50.5 µM (active)
same,outcome,CYP2E1 (gene 1571),inactive
same,AC50,CYP4A11 (gene 1579),81.7 µM (active) and 81.2 µM (active)
same,outcome,CYP4A11 (gene 1579),inactive
same,outcome,[1],inactive
same,outcome,[2],inactive
same,AC50,[3],50.5 µM (active)
same,outcome,[3],inactive
same,outcome,[4],inactive
same,AC50,CYP3A5 (gene 1577),50.5 µM (active)
same,outcome,CYP3A5 (gene 1577),inactive
same,AC50,[5],50.5 µM (active)
same,outcome,[5],inactive
same,AC50,[6],76.1 µM (active)
same,outcome,[6],inactive
same,AC50,[7],80.5 µM (active) and 92.2 µM (active)
same,outcome,[7],inactive
same,outcome,[8],inactive
same,outcome,[9],inactive
same,outcome,[10],inactive
same,AC50,[11],91.9 µM (active)
same,outcome,[11],inactive
same,outcome,[12],inactive
